Reference: PubChem BioAssay AID1159580 (chemical genetic matrix, 2015)
Values joined by “and” are separate entries in the source; they are usually repeats but may differ in a detail not shown here. Equal values may be shown once. The whole screen tested about 5,500 compounds, of which about 2,000 (36%) were called active. About 18% were inconclusive and are not listed. Rule as the data show it: active = normalized growth mostly below about 0.91 (no sharp cut-off); inconclusive = no clear call, values can overlap the other calls; inactive = mostly above about 0.92. This is one part of the list.

Assay: chemical genetic growth profiling, strain panel (AID 1159580);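 also: tested at 20 µM; growth read once vehicle control cultures reached saturation at 30 °C; 1 = growth at the plate median or of vehicle wells; lower values mean less growth of the strain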
Details: growth OD

Measured: normalized growth

NC(N)=NC(N)=Nc1ccccc1
inactive: S. cerevisiae deletion strains, locus YJR066W, strain TOR1, active compounds read low 0.931 | S. cerevisiae deletion strains, locus YKL009W, strain mrt4, active compounds read low 0.998 | S. cerevisiae deletion strains, locus YKL068W, active compounds read low 0.996 | S. cerevisiae deletion strains, locus YKL085W, strain MDH1 (second series), active compounds read low 1 | S. cerevisiae deletion strains, locus YKL085W, strain MDH1, active compounds read low 1 | S. cerevisiae deletion strains, locus YKL160W, strain elf1, active compounds read low 0.991 | S. cerevisiae deletion strains, locus YKL190W, strain CNB1, active compounds read low 1 | S. cerevisiae deletion strains, locus YKR001C, strain vps1, active compounds read low 0.994 | S. cerevisiae deletion strains, locus YKR026C, strain gcn3, active compounds read low 1 | S. cerevisiae deletion strains, locus YKR091W, strain srl3, active compounds read low 0.994 | S. cerevisiae deletion strains, locus YLL001W, strain dnm1, active compounds read low 0.982 | S. cerevisiae deletion strains, locus YLL026W, active compounds read low 1 | S. cerevisiae deletion strains, locus YLL041C, strain sdh2, active compounds read low 1 | S. cerevisiae deletion strains, locus YLR027C, strain aat2, active compounds read low 1 | S. cerevisiae deletion strains, locus YLR039C, strain RIC1, active compounds read low 1.05 | S. cerevisiae deletion strains, locus YLR058C, strain SHM2, active compounds read low 1.02 | S. cerevisiae deletion strains, locus YLR102C, strain apc9, active compounds read low 0.994 | S. cerevisiae deletion strains, locus YLR113W, strain HOG1, active compounds read low 0.988 | S. cerevisiae deletion strains, locus YLR221C, strain rsa3, active compounds read low 1 | S. cerevisiae deletion strains, locus YLR258W, strain gsy2, active compounds read low 0.988 | S. cerevisiae deletion strains, locus YLR262C, strain YPT6 (second series), active compounds read low 0.985 | S. cerevisiae deletion strains, locus YLR262C, strain YPT6, active compounds read low 1.05 | S. cerevisiae deletion strains, locus YLR268W, strain sec22, active compounds read low 0.997 | S. cerevisiae deletion strains, locus YLR320W, strain mms22, active compounds read low 0.993 | S. cerevisiae deletion strains, locus YLR330W, strain CHS5, active compounds read low 1.01 | S. cerevisiae deletion strains, locus YLR342W, strain FKS1 (second series), active compounds read low 1.02 | S. cerevisiae deletion strains, locus YLR342W, strain FKS1, active compounds read low 1 | S. cerevisiae deletion strains, locus YLR357W, strain rsc2, active compounds read low 0.998 | S. cerevisiae deletion strains, locus YLR370C, strain arc18, active compounds read low 1.01 | S. cerevisiae deletion strains, locus YLR371W, strain rom2, active compounds read low 0.986 | S. cerevisiae deletion strains, locus YLR384C, strain iki3, active compounds read low 0.999 | S. cerevisiae deletion strains, locus YLR418C, strain cdc73, active compounds read low 0.951 | S. cerevisiae deletion strains, locus YML016C, strain PPZ1, active compounds read low 1.02 | S. cerevisiae deletion strains, locus YML032C, strain rad52, active compounds read low 0.991 | S. cerevisiae deletion strains, locus YML120C, strain ndi1, active compounds read low 0.995 | S. cerevisiae deletion strains, locus YML124C, strain tub3, active compounds read low 0.991 | S. cerevisiae deletion strains, locus YMR058W, strain fet3, active compounds read low 1 | S. cerevisiae deletion strains, locus YMR078C, strain ctf18, active compounds read low 0.998 | S. cerevisiae deletion strains, locus YMR125W, strain sto1, active compounds read low 0.982 | S. cerevisiae deletion strains, locus YMR129W, active compounds read low 0.996 | S. cerevisiae deletion strains, locus YMR205C, strain PFK2, active compounds read low 1.01 | S. cerevisiae deletion strains, locus YMR223W, strain ubp8, active compounds read low 0.99 | S. cerevisiae deletion strains, locus YMR231W, strain pep5, active compounds read low 0.994 | S. cerevisiae deletion strains, locus YMR263W, strain SAP30, active compounds read low 0.993 | S. cerevisiae deletion strains, locus YMR307W, strain GAS1, active compounds read low 1.04 and 0.978 | S. cerevisiae deletion strains, locus YNL067W, strain RPL9B, active compounds read low 1.03 | S. cerevisiae deletion strains, locus YNL071W, strain lat1, active compounds read low 1.01 | S. cerevisiae deletion strains, locus YNL128W, strain TEP1, active compounds read low 1.01 and 1.02 | S. cerevisiae deletion strains, locus YNL175C, strain NOP13, active compounds read low 1.02 | S. cerevisiae deletion strains, locus YNL183C, strain NPR1, active compounds read low 0.923 | S. cerevisiae deletion strains, locus YNL197C, strain WHI3, active compounds read low 1.02 | S. cerevisiae deletion strains, locus YNL209W, strain ssb2, active compounds read low 1 | S. cerevisiae deletion strains, locus YNL224C, strain SQS1, active compounds read low 0.998 | S. cerevisiae deletion strains, locus YNL233W, strain BNI4, active compounds read low 1.02 | S. cerevisiae deletion strains, locus YNL248C, strain rpa49, active compounds read low 0.998 | S. cerevisiae deletion strains, locus YNL250W, strain rad50, active compounds read low 0.992 | S. cerevisiae deletion strains, locus YNL271C, strain bni1, active compounds read low 0.994 | S. cerevisiae deletion strains, locus YNL298W, strain CLA4, active compounds read low 0.993 | S. cerevisiae deletion strains, locus YNL307C, strain MCK1, active compounds read low 1 | S. cerevisiae deletion strains, locus YNL322C, strain KRE1 (second series), active compounds read low 1 | S. cerevisiae deletion strains, locus YNL322C, strain KRE1, active compounds read low 1 | S. cerevisiae deletion strains, locus YNR049C, strain mso1, active compounds read low 1.01 | S. cerevisiae deletion strains, locus YNR052C, strain pop2, active compounds read low 0.991 | S. cerevisiae deletion strains, locus YOL006C, strain TOP1, active compounds read low 1.03 | S. cerevisiae deletion strains, locus YOL012C, strain htz1 1.06 | S. cerevisiae deletion strains, locus YOL147C, strain pex11, active compounds read low 0.991 | S. cerevisiae deletion strains, locus YOR001W, strain rrp6, active compounds read low 0.989 | S. cerevisiae deletion strains, locus YOR061W, strain CKA2, active compounds read low 1.01 | S. cerevisiae deletion strains, locus YOR069W, strain VPS5, active compounds read low 1.01 | S. cerevisiae deletion strains, locus YOR070C, strain gyp1, active compounds read low 1 | S. cerevisiae deletion strains, locus YOR080W, strain dia2, active compounds read low 0.98 | S. cerevisiae deletion strains, locus YOR083W, strain WHI5 (second series), active compounds read low 1.02 | S. cerevisiae deletion strains, locus YOR083W, strain WHI5, active compounds read low 0.996 | S. cerevisiae deletion strains, locus YOR106W, strain vam3, active compounds read low 1 | S. cerevisiae deletion strains, locus YOR136W, strain idh2, active compounds read low 0.995 | S. cerevisiae deletion strains, locus YOR144C, strain elg1, active compounds read low 0.994 | S. cerevisiae deletion strains, locus YOR184W, strain ser1, active compounds read low 0.977 | S. cerevisiae deletion strains, locus YOR231W, strain MKK1, active compounds read low 1.01 | S. cerevisiae deletion strains, locus YOR265W, strain rbl2, active compounds read low 1.01 | S. cerevisiae deletion strains, locus YOR270C, strain vph1, active compounds read low 1.06 | S. cerevisiae deletion strains, locus YOR290C, strain snf2, active compounds read low 0.987 | S. cerevisiae deletion strains, locus YOR316C, strain cot1, active compounds read low 0.996 | S. cerevisiae deletion strains, locus YPL051W, strain arl3, active compounds read low 0.996 | S. cerevisiae deletion strains, locus YPL055C, strain LGE1, active compounds read low 0.993 | S. cerevisiae deletion strains, locus YPL078C, strain atp4, active compounds read low 1 | S. cerevisiae deletion strains, locus YPL106C, strain sse1, active compounds read low 0.955 | S. cerevisiae deletion strains, locus YPL240C, strain hsp82, active compounds read low 0.986 | S. cerevisiae deletion strains, locus YPL241C, strain CIN2, active compounds read low 1.01 | S. cerevisiae deletion strains, locus YPL256C, strain CLN2, active compounds read low 0.996 | S. cerevisiae deletion strains, locus YPR119W, strain clb2, active compounds read low 0.991 | S. cerevisiae deletion strains, locus YPR141C, strain kar3, active compounds read low 0.98 | S. cerevisiae deletion strains, locus YPR163C, strain tif3, active compounds read low 0.999 | S. cerevisiae deletion strains, locus YPR167C, strain met16, active compounds read low 0.996 | S. cerevisiae deletion strains, strain wtn01, active compounds read low 1 | S. cerevisiae strains, strain wild type, active compounds read low 1.01
